Hits are enriched below; roughly 3.5% of the tested compounds scored in any of these assays.
FBW7 activator: human FBW7 E3 ligase activation, primary screen; normalized activity (activation), % at 26.1 µM; AID 1259310; Q969H0; AlphaScreen FBW7–phospho-cyclin E peptide binding, activator screen; 650,000 compounds, 0.13% hits; in the data active = normalized activity above about 1.9%;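 also: purified mutant Fbw7 with reduced substrate affinity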
Target sequence (Q969H0 whole entry, looked up): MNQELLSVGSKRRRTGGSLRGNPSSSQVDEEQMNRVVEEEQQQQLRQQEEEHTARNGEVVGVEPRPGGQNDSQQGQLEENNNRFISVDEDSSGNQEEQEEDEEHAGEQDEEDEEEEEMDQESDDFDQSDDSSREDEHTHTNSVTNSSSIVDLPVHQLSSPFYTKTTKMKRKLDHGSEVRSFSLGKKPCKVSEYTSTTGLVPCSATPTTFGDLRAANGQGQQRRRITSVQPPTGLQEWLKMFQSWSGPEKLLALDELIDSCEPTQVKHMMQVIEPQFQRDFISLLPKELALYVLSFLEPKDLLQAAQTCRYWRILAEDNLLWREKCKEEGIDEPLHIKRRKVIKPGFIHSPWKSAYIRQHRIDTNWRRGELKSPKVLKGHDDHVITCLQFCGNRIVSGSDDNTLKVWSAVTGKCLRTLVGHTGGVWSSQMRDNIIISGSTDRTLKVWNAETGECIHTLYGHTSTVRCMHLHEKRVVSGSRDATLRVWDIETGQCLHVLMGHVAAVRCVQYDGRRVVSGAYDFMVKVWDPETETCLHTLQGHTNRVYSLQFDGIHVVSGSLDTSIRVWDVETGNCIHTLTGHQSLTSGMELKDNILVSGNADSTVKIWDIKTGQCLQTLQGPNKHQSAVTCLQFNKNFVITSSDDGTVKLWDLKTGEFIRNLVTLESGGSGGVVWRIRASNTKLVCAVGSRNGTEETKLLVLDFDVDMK
TEAD-YAP inh: TEAD-YAP interaction inhibition; inhibition, % at 9.12 µM; AID 1259422; HEK-TIYL cells, TEAD-Gal4/YAP UAS-luciferase luminescence; 640,000 compounds, 1.4% hits; in the data active = inhibition above about 32%
MITF inh: inhibitors of human MITF. AlphaScreen MITF homodimerization, bead proximity signal. inhibition, % at 2.6 µM. 650,000 compounds, 0.91% hits. AID 1259374; in the data active = inhibition above about 50%
GPR151 ag: activates the human receptor GPR151 | Q8TDV0 | PathHunter beta-arrestin GPR151 cells, luminescence | activation, % at 11.2 µM | 650,000 compounds, 1% hits; in the data active = activation above about 4.9%
GPR151 confirm: confirmation of human GPR151 activators; 6,700 tested, under 10 active; GPR151 PathHunter beta-arrestin cells, luminescence, 90 min; % of EA-reagent control over plate median; activation, % at 11.2 µM; shares compounds with GPR151 ag;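 active = mean percent activation across replicates above the confirmation screen cutoff of 4.91%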
GPR119 counter: GPR119 activation, counter-screen for GPR151 activators | shares compounds with GPR151 ag | GPR119 PathHunter beta-arrestin cells, luminescence, 90 min; 0 = compound-well median, 100 = enzyme-acceptor control | activation, % at 11.2 µM | 6,700 compounds, 0.3% hits | AID 1508611;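 active = mean percent activation in the counterscreen above 29.09%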;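 also: counterscreen on off-target GPR119 to flag nonselective hits from the GPR151 activator screen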
Numbers stand for hits; . = inactive; / = no result shown.

SMILES	FBW7 activator	TEAD-YAP inh	MITF inh	GPR151 ag	GPR151 confirm	GPR119 counter
O=C(NCCS(=O)(=O)N1CCc2ccccc2C1)c1c(F)cccc1F	.	.	.	.	/	/
O=C(Nc1nc(-c2ccc(I)cc2)cs1)c1ccc(Cl)s1	.	.	.	5.5	.	.
COc1ccc(CNC(=O)C2(S(=O)(=O)c3ccc(Cl)cc3)CC2)cc1	.	.	.	.	/	/
Nc1sc(-c2ccccc2)cc1C(=O)N/N=C/c1cccs1	.	.	.	8.4	.	.
COC(=O)C1CCN(C(=O)/C(=C\c2ccccc2)c2ccccc2)CC1	.	.	.	.	/	/
Cc1cccc(-n2nnnc2C(c2ccccc2)N2CCOCC2)c1 (centres undefined)	.	.	.	8.5	.	.
Cn1ccnc1Sc1ncnc2scc(-c3ccccc3)c12	.	.	.	.	/	/
CCOc1cc(CN2CCc3nnc(C(NS(C)(=O)=O)C(C)C)n3CC2)ccc1O (centres undefined)	.	.	.	8.1	.	.
CC1=NN(c2ccc(C)cc2)C(=O)/C1=C\N(C)C	.	.	.	.	/	/
CC(=O)c1ccc2c(c1)CC(C(=O)Nc1ccc(-c3ccnc(N)n3)cc1OCCN(C)C)CO2 (centres undefined)	.	.	.	.	/	/
COc1ccc(C2=NS(=O)(=O)N(C)C(C(=O)Nc3cc(C)on3)=C2)cc1OC	.	.	.	.	/	/
C=C(C)c1nc2ccc(-c3ccc4nc(C(=C)C)oc(=O)c4c3)cc2c(=O)o1	.	.	.	.	/	/
Cn1c(=NC(=O)c2ccc([N+](=O)[O-])s2)sc2cc(F)ccc21	.	.	.	.	/	/
Cc1ccc(S(=O)(=O)CCc2nnc(NC(=O)c3ccc(Br)cc3)s2)cc1	.	.	.	.	/	/
O=[N+]([O-])c1ccc(Nc2nc(-c3ccccc3)cs2)cc1	.	.	.	6.1	.	.
O=C(Cn1nc2oc3ccccc3n2c1=O)NC1CCCC1	.	.	.	7.8	.	.
Clc1ccc(-n2ncc3c(NC(c4ccccc4)c4ccccc4)ncnc32)cc1	.	.	.	.	/	/
Cc1ccc(/C=C(\NC(=O)c2ccccc2)C(=O)NC2CC2)o1	.	.	.	.	/	/
CCOC(=O)Cn1cnc2c(cnn2-c2ccc(F)cc2)c1=O	.	.	.	.	/	/
Cc1ccc(/C=N/NC(=O)CNC(=O)c2ccc(Cl)cc2)cc1	.	.	.	.	/	/
CCOc1ccc(-c2nnn(CC(C)=O)n2)cc1	.	.	.	10.0	.	.
COc1ccccc1NC(=O)C(=O)N/N=C/c1ccc(C(=O)O)cc1	.	.	.	5.3	.	.
C=CCN(C#N)c1nc(OC)nc(N2CCCC2)n1	.	.	.	13.9	.	.
COC(=O)c1ccc(-c2nc3cc(NC(C)=O)c(N)cc3o2)cc1	.	.	.	.	/	/
CC(Oc1ccccc1)C(=O)Nc1ccc(F)cc1F (centres undefined)	.	.	.	5.3	.	.
SMILES	FBW7 activator	TEAD-YAP inh	MITF inh	GPR151 ag	GPR151 confirm	GPR119 counter
Cc1sc2ncnc(NCC(C)O)c2c1C (centres undefined)	.	.	.	4.9	.	.
COCCn1nnnc1C(c1cc2cccc(C)c2[nH]c1=O)N1CCCCC1 (centres undefined)	.	.	.	5.2	.	.
O=C(CCCN1C(=O)/C(=C/c2cccs2)SC1=S)N(CCO)Cc1ccccc1	.	.	.	.	/	/
CSc1ccccc1Nc1ncnc2c1cnn2-c1ccccc1	.	.	.	.	/	/
CC(C)(C)OC(=O)N1CCC(c2nc(-c3ccncc3)no2)CC1	.	.	.	.	/	/
c1ccc(SCc2nnc3n2CCCCC3)cc1	.	.	.	5.0	.	.
Cc1ccc(C(=O)OC2CC(C)CCC2C(C)C)cc1[N+](=O)[O-] (centres undefined)	.	.	.	.	/	/
O=S(=O)(c1ccc(Br)cc1Br)N1CCOCC1	.	.	.	5.1	.	.
Nc1ccccc1S(=O)(=O)Nc1ccccc1	.	.	.	5.0	.	.
Cc1ccc(OCC(=O)NCc2ccc(Cl)cc2)cc1	.	.	.	.	/	/
Clc1ccc(OCc2cccs2)c(CNc2ncn[nH]2)c1	.	.	.	.	/	/
COc1ccc(CCNC(=O)N2CCN(Cc3nc4ccccc4[nH]3)CC2)cc1	.	.	.	.	/	/
CC(=O)c1cc(C)ccc1OC(=O)c1ccc([N+](=O)[O-])cc1	.	.	.	6.4	.	.
COc1ccc(NC(=O)COc2ccc3c(=O)c(-c4ccc(F)cc4)coc3c2)cc1	.	.	.	5.4	.	.
COC(=O)[C@H]1CN(C(=O)c2cnn(C(C)C)c2)C[C@@H]1c1ccc(F)cc1	.	.	.	5.7	.	.
CCCN1C(=O)CC(c2ccco2)Sc2ccccc21 (centres undefined)	.	.	.	5.3	.	.
CCOc1ccc(NC(=O)COC)cc1	.	.	.	5.4	.	.
O=C1CCCCN1c1cccc(NS(=O)(=O)c2cc(F)ccc2F)c1	.	.	.	7.1	.	.
Cc1c(C(=O)Nc2cccnc2)sc2nc(-c3ccccc3)cn12	.	.	.	.	/	/
CCOC(=O)c1c(NC(=O)CSc2nnc(CNC(=O)c3ccc(C)c([N+](=O)[O-])c3)n2-c2ccccc2OC)sc2c1CCCC2	.	.	.	.	/	/
O=C(Cc1ccc(F)cc1)NCc1ccccc1	.	.	.	5.2	.	.
O=C(CNc1n[nH]c(=O)[nH]c1=O)N/N=C/c1ccccc1	.	.	.	8.1	.	.
Cc1oc2ccccc2c1CN1CCc2c(nc(N3CCCC3)[nH]c2=O)C1	.	.	.	.	/	/
CC1CCc2cc(F)ccc2N1S(=O)(=O)c1c(N)n(C)c(=O)n(C)c1=O (centres undefined)	.	.	.	.	/	/
CCOC(=O)C1=C(C)N=c2s/c(=C\c3ccc(OC)cc3)c(=O)n2C1c1ccccc1Cl (centres undefined)	.	.	.	.	/	/
COc1ccccc1CNC(=O)c1sc2nc(C)nc(N3CCCCC3)c2c1C	.	.	.	5.2	.	.
CC[n+]1c(/C=C2\Sc3ccccc3N2C)ccc2cccc(C)c21	.	86.5	.	5.4	.	.
C=CCn1cc(/C=c2\sc3n(c2=O)C(c2ccc(SC)cc2)C(C(=O)OCC)=C(C)N=3)c2ccccc21 (centres undefined)	.	.	.	.	/	/
O=C(/C=C\c1ccccc1)NCC1CN(c2ccccc2)C(=O)O1 (centres undefined)	.	.	.	.	/	/
Cc1ccccc1C(=O)Nc1ccccc1NC(=O)Nc1cccs1	.	.	.	12.0	.	.

High-throughput results as filed in PubChem BioAssay.
